Results as given in PubChem BioAssay (EPA / NIEHS).
Several values for one entry are separate records, joined by “and”; a condition that tells them apart may be missing. Equal entries are not always repeated. Activity calls are given as the source filed them. Rule for the calls: active = hit-call score of the fitted dose curve at least 0.9, where 1 is the maximum; inactive = score below 0.9.

read-out: Thrombomodulin, THBD (gene 7056); assay: BSK_3C_Thrombomodulin: BioMAP Diversity Plus: 3C Assay for Thrombomodulin Biomarker Activity (AID 2283029); details: primary human endothelial cells (HUVEC); actives raise or lower the signal
How it was run: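 Human umbilical vein endothelial cells were exposed to chemicals for 24 h; cell-surface thrombomodulin quantified by ELISA, with bidirectional fitting against DMSO baseline.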

| Structure (SMILES) | outcome | AC50 |
| --- | --- | --- |
| c1ccc2c(c1)ccc1ncccc12 | inactive | – |
| CC1OC1C1CCC2(C)OC2C1 (stereo not given) | inactive | – |
| CCO[Si](C)(OCC)OCC | inactive | – |
| CCOC(=O)c1ccccc1C(=C1C=C(Br)C(=O)C(Br)=C1)c1cc(Br)c(O)c(Br)c1 | – | 18.5 µM (active) and 19.2 µM (active) |
| CCCCC/C=C\C/C=C\CCCCCCCC(=O)OC | inactive | – |
| COc1ccc2nc(N)sc2c1 | inactive | – |

read-out: Vascular endothelial growth factor receptor 2 (Homo sapiens) (UniProt P35968); assay: BSK_4H_VEGFRII: BioMAP Diversity Plus: 4H Assay for Vascular endothelial growth factor receptor 2 (VEGFR2) Biomarker Activity (AID 2283031); details: primary human endothelial cells (HUVEC); actives raise or lower the signal
How it was run: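 ELISA read-out of VEGFRII in primary human umbilical vein endothelium, taken 24 h after chemical treatment. Responses are expressed relative to DMSO, with bidirectional fitting.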

| Structure (SMILES) | outcome |
| --- | --- |
| c1ccc2c(c1)ccc1ncccc12 | inactive |
| CC1OC1C1CCC2(C)OC2C1 (stereo not given) | inactive |
| CCO[Si](C)(OCC)OCC | inactive |
| CCOC(=O)c1ccccc1C(=C1C=C(Br)C(=O)C(Br)=C1)c1cc(Br)c(O)c(Br)c1 | inactive |
| CCCCC/C=C\C/C=C\CCCCCCCC(=O)OC | inactive |
| COc1ccc2nc(N)sc2c1 | inactive |

read-out: Human Leukocyte Antigen - DR isotype (HLADR), HLA-DRA (gene 3122); assay: BSK_BE3C_HLADR: BioMAP Diversity Plus: BE3C Assay for Human Leukocyte Antigen - DR isotype (HLADR) Biomarker Activity (AID 2283032); details: primary human bronchial epithelial cells; actives raise or lower the signal
How it was run: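 Human primary bronchial epithelial cells (BE3C system) exposed to compound for 24 hours; cell-surface HLA-DR measured by ELISA, fitted bidirectionally relative to DMSO. Total protein by SRB in parallel cultures tracked cytotoxicity.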

| Structure (SMILES) | outcome | AC50 |
| --- | --- | --- |
| c1ccc2c(c1)ccc1ncccc12 | inactive | – |
| CC1OC1C1CCC2(C)OC2C1 (stereo not given) | inactive | – |
| CCO[Si](C)(OCC)OCC | inactive | – |
| CCOC(=O)c1ccccc1C(=C1C=C(Br)C(=O)C(Br)=C1)c1cc(Br)c(O)c(Br)c1 | – | 4.71 µM (active) and 4.54 µM (active) |
| CCCCC/C=C\C/C=C\CCCCCCCC(=O)OC | – | 18.8 µM (active) |
| COc1ccc2nc(N)sc2c1 | inactive | – |

read-out: Vascular cell adhesion molecule 1 (VCAM1), VCAM1 (gene 7412); assay: BSK_4H_VCAM1: BioMAP Diversity Plus: 4H Assay for Vascular cell adhesion molecule 1 (VCAM1) Biomarker Activity (AID 2283033); details: primary human endothelial cells (HUVEC); actives raise or lower the signal
How it was run: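 Primary human umbilical vein endothelial cells, 4H stimulation system, treated for 24 h; cell-surface VCAM-1 quantified by ELISA. Bidirectional fitting against DMSO; cytotoxicity tracked by SRB total-protein staining in parallel cultures.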

| Structure (SMILES) | outcome | AC50 |
| --- | --- | --- |
| c1ccc2c(c1)ccc1ncccc12 | inactive | – |
| CC1OC1C1CCC2(C)OC2C1 (stereo not given) | inactive | – |
| CCO[Si](C)(OCC)OCC | inactive | – |
| CCOC(=O)c1ccccc1C(=C1C=C(Br)C(=O)C(Br)=C1)c1cc(Br)c(O)c(Br)c1 | – | 20.6 µM (active) and 20.1 µM (active) |
| CCCCC/C=C\C/C=C\CCCCCCCC(=O)OC | – | 36.2 µM (active) |
| COc1ccc2nc(N)sc2c1 | inactive | – |

read-out: Interferon-gamma inducible Protein 10 (IP10), CXCL10 (gene 3627); assay: BSK_BE3C_IP10: BioMAP Diversity Plus: BE3C Assay for Interferon-gamma inducible Protein 10 (IP10) Biomarker Activity (AID 2283034); details: primary human bronchial epithelial cells; actives raise or lower the signal
How it was run: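 Primary human bronchial epithelial cells, with IP-10 measured by ELISA 24 hours after chemical dosing. Bidirectional fit against DMSO; cytotoxicity checked by SRB total protein staining in parallel cultures.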

| Structure (SMILES) | outcome | AC50 |
| --- | --- | --- |
| c1ccc2c(c1)ccc1ncccc12 | inactive | – |
| CC1OC1C1CCC2(C)OC2C1 (stereo not given) | inactive | – |
| CCO[Si](C)(OCC)OCC | inactive | – |
| CCOC(=O)c1ccccc1C(=C1C=C(Br)C(=O)C(Br)=C1)c1cc(Br)c(O)c(Br)c1 | – | 3.73 µM (active) and 3.06 µM (active) |
| CCCCC/C=C\C/C=C\CCCCCCCC(=O)OC | – | 24.9 µM (active) |
| COc1ccc2nc(N)sc2c1 | inactive | – |
